The target of assay [1] is Protein phosphatase methylesterase 1 (Homo sapiens) (UniProt Q9Y570). The experiment in a line: human PME-1 methylesterase inhibition confirmation – biochemical, fluorescence polarization, FP-Rh probe, triplicate (AID 2171).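 Note: 0% = enzyme with DMSO and 100% = wells lacking PME-1.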 As to conditions: recombinant PME-1, FP-Rh probe fluorescence polarization; at 5.9 µM; active compounds read high. A general note: Fluorescence polarisation rises when a labelled molecule tumbles more slowly, as on binding a larger partner.
Sequence of Protein phosphatase methylesterase 1 (Homo sapiens) (Q9Y570 whole entry, looked up): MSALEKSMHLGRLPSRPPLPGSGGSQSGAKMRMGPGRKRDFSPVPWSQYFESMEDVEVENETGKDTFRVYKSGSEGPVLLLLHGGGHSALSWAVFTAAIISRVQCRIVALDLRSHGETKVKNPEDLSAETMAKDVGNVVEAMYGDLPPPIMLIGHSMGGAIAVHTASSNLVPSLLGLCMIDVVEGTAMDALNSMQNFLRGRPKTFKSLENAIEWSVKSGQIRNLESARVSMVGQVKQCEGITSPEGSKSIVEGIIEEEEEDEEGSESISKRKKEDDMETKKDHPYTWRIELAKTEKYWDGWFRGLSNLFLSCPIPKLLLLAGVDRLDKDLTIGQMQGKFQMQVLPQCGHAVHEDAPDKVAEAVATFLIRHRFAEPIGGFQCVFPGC

The target in assay [2] is Sphingosine 1-phosphate receptor 4 (Homo sapiens) (UniProt O95977). In words: blockers of human S1P4 signalling – cell-based, confirmation (AID 1524; in the data active = inhibition above about 30%). As to conditions: S1P4-expressing cell line, antagonist mode, reporter read-out; at 4.98 µM; active compounds read high.
For assay [3], the target named is Sphingosine 1-phosphate receptor 1 (Homo sapiens) (UniProt P21453). The experiment in a line: blockade of human S1P1 receptor – cell-based, counter-screen for S1P4 antagonist project (AID 1564; in the data active = inhibition above about 40%;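 note: receptor stimulated with S1P near its EC80; 0% = agonist stimulated wells and 100% = vehicle only wells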). As to conditions: cell-based S1P1 antagonist counterscreen, at 4.98 µM, active compounds read high. (A counterscreen serves to expose hits that act by an unwanted route or on another target.)
Sequence of Sphingosine 1-phosphate receptor 1 (Homo sapiens) (P21453 whole entry, looked up): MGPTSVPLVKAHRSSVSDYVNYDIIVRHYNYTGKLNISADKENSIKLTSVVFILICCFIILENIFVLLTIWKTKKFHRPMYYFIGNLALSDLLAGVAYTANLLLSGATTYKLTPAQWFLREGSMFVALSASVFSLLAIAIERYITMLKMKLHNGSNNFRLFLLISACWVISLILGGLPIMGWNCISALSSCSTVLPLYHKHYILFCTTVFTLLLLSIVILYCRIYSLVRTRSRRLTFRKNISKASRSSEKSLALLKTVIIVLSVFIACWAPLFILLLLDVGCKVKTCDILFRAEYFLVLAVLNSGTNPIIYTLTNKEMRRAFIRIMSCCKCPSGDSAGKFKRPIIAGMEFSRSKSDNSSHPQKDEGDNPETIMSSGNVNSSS

The test system of assay [4] is TLR4-MyD88 interaction (human), BLA complementation. In words: disruptors of TLR4 binding to MyD88 – cell-based, HeLa CL3-4, BLA complementation, FRET ratio, confirmation (AID 941;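 active = mean inhibition across three repeat runs above about 25% carried over from the earlier screen, limit read from the data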;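 note: plate controls were DMSO only for no effect and clavulanic acid blocking BLA at full dose for full effect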). As to conditions: CCF4 FRET ratio, at 8.4 µM, active compounds read high.
Assay [5] is described as follows: BLA reporter interference in HeLa cells – cell-based, full-length BLA, CCF4 FRET ratio, artefact control for TLR4-MyD88 binding inhibitor project, confirmation (AID 1237;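 active = mean inhibition over three repeats above about 26% taken from the earlier screen, limit read from the data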;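 note: HeLa cells stably expressing beta-lactamase reporter as counterscreen for TLR4-MyD88 inhibitors; 0% = DMSO and 100% = clavulanic acid full inhibition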). As to conditions: at 8.4 µM, active compounds read high.
For assay [6], the target named is Bcl-2-like protein 1 (Homo sapiens) (UniProt Q07817). In words: Bcl-xL BH3-peptide displacement, hit confirmation – biochemical, fluorescence polarization, counter-screen for MCL1 inhibitor project (AID 2166;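 active = inhibition above a cutoff equal to the mean inhibition of all tested compounds plus 3 SD, cut at about 30% in these data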). As to conditions: GST-Bcl-xL / FITC-Bim BH3 peptide FP binding; at 10.9 µM; active compounds read high.
Sequence of Bcl-2-like protein 1 (Homo sapiens) (Q07817 whole entry, looked up): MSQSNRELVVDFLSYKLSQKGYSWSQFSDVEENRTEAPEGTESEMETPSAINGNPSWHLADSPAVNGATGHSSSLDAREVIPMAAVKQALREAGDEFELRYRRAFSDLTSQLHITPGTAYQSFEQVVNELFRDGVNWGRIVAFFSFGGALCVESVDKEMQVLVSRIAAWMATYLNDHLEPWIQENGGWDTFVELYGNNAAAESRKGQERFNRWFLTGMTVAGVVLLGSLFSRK
For assay [7], the target named is Induced myeloid leukemia cell differentiation protein Mcl-1 (Homo sapiens) (UniProt Q07820). The experiment in a line: MCL1-BIM peptide interaction disruptors – biochemical, fluorescence polarization, triplicate, confirmation (AID 2168;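 active = inhibition above the average of all tested compounds plus 3 SD, cut at about 40% in these data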;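 note: 0% = DMSO wells and 100% = unlabeled Bim-BH3 control peptide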). As to conditions: GST-MCL1 / FITC-Bim-BH3 fluorescence polarization; at 10.9 µM; active compounds read high.
Sequence of Induced myeloid leukemia cell differentiation protein Mcl-1 (Homo sapiens) (Q07820 whole entry, looked up): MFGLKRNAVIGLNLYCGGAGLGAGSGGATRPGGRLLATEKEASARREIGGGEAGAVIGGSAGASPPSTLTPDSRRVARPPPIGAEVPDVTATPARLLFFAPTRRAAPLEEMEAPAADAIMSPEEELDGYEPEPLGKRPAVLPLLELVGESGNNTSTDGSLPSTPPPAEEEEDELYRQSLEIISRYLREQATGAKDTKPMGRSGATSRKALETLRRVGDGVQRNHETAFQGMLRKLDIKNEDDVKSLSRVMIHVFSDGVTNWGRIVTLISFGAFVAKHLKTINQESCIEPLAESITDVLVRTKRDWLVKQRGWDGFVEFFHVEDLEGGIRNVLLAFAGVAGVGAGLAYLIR
For assay [8], the target named is Platelet-activating factor acetylhydrolase (Homo sapiens) (UniProt Q13093). The experiment in a line: inhibition of plasma PAF acetylhydrolase – biochemical, fluorescence polarization, human, confirmation (AID 463230;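 active = mean inhibition of the triplicate above the hit cutoff set for the earlier primary screen, cut at about 25% in these data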;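 note: 0% = enzyme with DMSO and 100% = wells lacking pPAFAH enzyme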). As to conditions: recombinant pPAFAH, FP-Rh probe fluorescence polarization; at 3.39 µM; active compounds read high.
Sequence of Platelet-activating factor acetylhydrolase (Homo sapiens) (Q13093 whole entry, looked up): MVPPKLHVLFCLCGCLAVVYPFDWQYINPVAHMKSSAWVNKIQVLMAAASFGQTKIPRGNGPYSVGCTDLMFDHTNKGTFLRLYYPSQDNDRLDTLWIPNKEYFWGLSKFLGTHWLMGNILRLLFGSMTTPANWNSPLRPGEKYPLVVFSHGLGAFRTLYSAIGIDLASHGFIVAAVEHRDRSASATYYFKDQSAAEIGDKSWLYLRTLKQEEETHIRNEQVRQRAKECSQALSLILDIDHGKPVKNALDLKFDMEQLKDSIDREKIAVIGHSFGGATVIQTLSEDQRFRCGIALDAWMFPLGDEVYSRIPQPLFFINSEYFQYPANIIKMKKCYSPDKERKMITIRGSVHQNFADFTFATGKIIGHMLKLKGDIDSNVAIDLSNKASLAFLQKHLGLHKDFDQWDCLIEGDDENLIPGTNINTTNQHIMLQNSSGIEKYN
Assay [9] is described as follows: suppression of KLF5 promoter-driven luciferase – DLD-1 cells, luminescence, confirmation (AID 1834;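 active = inhibition above a set limit taken from the earlier primary screen, cut at about 63% in these data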;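 note: 0% = DMSO wells and 100% = LY294002 at 200 µM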). As to conditions: DLD-1 KLF5 promoter firefly luciferase reporter, at 4 µM, active compounds read high. In general terms: A reporter such as luciferase makes a cellular process visible.
Assay [10] is described as follows: IEC-6 intestinal cell killing – luminescence, triplicate, cytotoxicity control for KLF5 inhibitor project (AID 1905; in the data active = inhibition above about 23%;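 note: cells exposed to compounds for 48 hours before viability read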). As to conditions: IEC-6 rat intestinal cells, viability luminescence; at 4 µM; active compounds read high.
Assay [11] addresses Nuclear receptor coactivator 3 (Homo sapiens) (UniProt Q9Y6Q9). The experiment in a line: NCOA3 GAL4-fusion reporter inhibition – cell-based, luminescence, quadruplicate, confirmation (AID 588792;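 active = mean inhibition over 43.08%, the solvent-only control mean plus 3 SD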;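 note: 0% = DMSO treated cells and 100% = gossypol at 36 µM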). As to conditions: HEK293 GAL4-SRC3 luciferase reporter, at 3.6 µM, active compounds read high.
Assay [12] has as its system transactivating tegument protein VP16 (Human herpesvirus 1), Gal4-VP16 luciferase reporter. In words: repression of VP16-driven luciferase reporter – cell-based, luminescence, high throughput, counter-screen for SRC3 inhibitor project (AID 588794; in the data active = inhibition above about 30%). As to conditions: mammalian cells, at 3.6 µM, active compounds read high.
Assay [13] deals with Nuclear receptor coactivator 1 (Homo sapiens) (UniProt Q15788). The experiment in a line: NCOA1 GAL4-fusion reporter inhibition – cell-based, luminescence, quadruplicate, confirmation (AID 588820;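 active = mean inhibition above 46.68%, the untreated control wells mean plus 3 SD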;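 note: 0% = DMSO wells and 100% = gossypol 36 µM treated wells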). As to conditions: HEK293 GAL4-SRC1 luciferase reporter, at 3.6 µM, active compounds read high.
The nature of assay [14]: repression of VP16-driven luciferase reporter – cell-based, luminescence, high throughput, counter-screen for SRC1 inhibitor project (AID 588824; in the data active = inhibition above about 25%). As to conditions: cell-based VP16 transactivation luciferase luminescence; at 3.6 µM; active compounds read high.
The target of assay [15] is Photoreceptor-specific nuclear receptor (Homo sapiens) (UniProt Q9Y5X4). The experiment in a line: retest of NR2E3-NCOR disrupting agonists – cell-based, luminescence, CHO-S two-hybrid, confirmation (AID 624378;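 active = average inhibition above a cutoff equal to the mean inhibition of all tested compounds plus one SD, cut at about 70% in these data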;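 note: 0% = DMSO in NR2E3 cells and 100% = DMSO in cells lacking NR2E3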). As to conditions: CHO-S mammalian two-hybrid NR2E3-NCOR, luciferase luminescence; at 3.98 µM; active compounds read high.
Sequence of Photoreceptor-specific nuclear receptor (Homo sapiens) (Q9Y5X4 whole entry, looked up): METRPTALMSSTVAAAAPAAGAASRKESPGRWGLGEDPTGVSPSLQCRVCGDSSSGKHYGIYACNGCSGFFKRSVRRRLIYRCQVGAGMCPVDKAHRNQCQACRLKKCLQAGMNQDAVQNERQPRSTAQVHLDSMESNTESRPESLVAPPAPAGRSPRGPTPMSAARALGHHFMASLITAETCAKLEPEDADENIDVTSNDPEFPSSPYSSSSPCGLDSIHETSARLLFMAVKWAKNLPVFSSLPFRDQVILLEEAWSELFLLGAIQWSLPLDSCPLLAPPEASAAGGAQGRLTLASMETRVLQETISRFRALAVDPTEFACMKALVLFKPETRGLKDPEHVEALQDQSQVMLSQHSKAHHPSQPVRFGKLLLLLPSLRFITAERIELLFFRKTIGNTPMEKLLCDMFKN
The nature of assay [16]: nonselective effects on VP16 transactivation – cell-based, luminescence, CHO-S, high throughput, counter-screen for NR2E3 agonist project, confirmation (AID 624379;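 active = mean inhibition above a cutoff equal to the average over all tested compounds plus one standard deviation, cut at about 70% in these data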;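 note: 0% = DMSO with VP16-transfected cells and 100% = DMSO with cells lacking VP16; higher means less reporter light so more repression of VP16 activity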). As to conditions: CHO-S GAL4-VP16 luciferase reporter, at 3.98 µM, active compounds read high.
The nature of assay [17]: StAR promoter reporter inhibitors, counter-screen for LRH-1 inverse agonist project, cell-based, luminescence, high throughput (AID 651611; in the data active = inhibition above about 28%). As to conditions: StAR promoter luciferase reporter counterscreen, at 3.6 µM, active compounds read high.
Assay [18] deals with Nuclear receptor subfamily 5 group A member 2 (Homo sapiens) (UniProt O00482). In words: NR5A2 activity suppression in reporter cells – cell-based, luminescence, confirmation (AID 651613; in the data active = inhibition above about 42%;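 note: HEK293T cells co-transfected with LRH-1 and StAR promoter luciferase reporter; 0% = vehicle wells and 100% = parental cells lacking receptor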). As to conditions: cell-based LRH-1 luciferase reporter, inverse agonism; at 3.6 µM; active compounds read high.
Sequence of Nuclear receptor subfamily 5 group A member 2 (Homo sapiens) (O00482 whole entry, looked up): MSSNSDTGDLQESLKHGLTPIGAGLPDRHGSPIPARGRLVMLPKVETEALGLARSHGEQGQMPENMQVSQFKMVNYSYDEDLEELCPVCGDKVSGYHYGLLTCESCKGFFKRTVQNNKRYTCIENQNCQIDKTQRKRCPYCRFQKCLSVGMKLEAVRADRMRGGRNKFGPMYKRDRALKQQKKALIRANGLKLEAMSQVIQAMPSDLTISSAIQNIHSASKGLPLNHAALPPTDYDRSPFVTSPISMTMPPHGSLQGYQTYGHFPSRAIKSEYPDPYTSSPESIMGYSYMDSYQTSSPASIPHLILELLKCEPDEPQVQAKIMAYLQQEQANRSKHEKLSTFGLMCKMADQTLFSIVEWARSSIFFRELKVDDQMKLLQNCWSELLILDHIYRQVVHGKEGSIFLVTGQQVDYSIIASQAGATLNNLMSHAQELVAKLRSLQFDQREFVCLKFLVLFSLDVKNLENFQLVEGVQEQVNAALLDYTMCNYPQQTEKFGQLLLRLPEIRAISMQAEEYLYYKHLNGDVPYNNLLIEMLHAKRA
The target in assay [19] is Steroidogenic factor 1 (Homo sapiens) (UniProt Q13285). The experiment in a line: inverse agonism at SF1 nuclear receptor – cell-based, luminescence, high throughput, counter-screen for LRH-1 inverse agonist project (AID 651614; in the data active = inhibition above about 44%;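 note: cells cotransfected with StAR promoter reporter and SF1 expression vector; 0% = vehicle on cells with receptor and 100% = vehicle on cells lacking receptor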). As to conditions: cell-based SF1 luciferase reporter, at 3.6 µM, active compounds read high.
The nature of assay [20]: compounds suppressing VP16-driven luciferase signal – cell-based, luminescence, high throughput, counter-screen for LRH-1 inverse agonist project (AID 651615; in the data active = inhibition above about 33%). As to conditions: Gal4-VP16 luciferase reporter cells, at 3.6 µM, active compounds read high.
The nature of assay [21]: VP16-driven transactivation reporter suppression – cell-based, luminescence, HEK293, counter-screen for COUP-TFII antagonist project (AID 687007; in the data active = inhibition above about 13%). As to conditions: HEK293 Gal4-VP16 luciferase reporter, at 8.5 µM, active compounds read high.
Assay [22] has as its target COUP transcription factor 2 (Homo sapiens) (UniProt P24468). In words: retest of COUP-TFII reporter suppressors – cell-based, luciferase reporter, HEK293, triplicate, confirmation (AID 687008;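 active = mean inhibition over three repeats above a set limit taken from the earlier primary screen, cut at about 38% in these data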;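 note: 100% = cells given the luciferase reporter alone without the COUP-TF2 vector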). As to conditions: HEK293 NGFI-A luciferase reporter, luminescence; at 8.5 µM; active compounds read high.
Assay [23] addresses (Lyso)-N-acylphosphatidylethanolamine lipase (Mus musculus) (UniProt Q8VD66). The experiment in a line: mouse ABHD4 hydrolase blockers, triplicate – biochemical, fluorescence polarization, confirmation (AID 720658;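 active = mean inhibition across replicates above the hit cutoff set in the primary screen, cut at about 30% in these data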;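 note: 0% = wild-type ABHD4 with DMSO and 100% = catalytically dead S159A mutant with DMSO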). As to conditions: purified mABHD4, FP-Rh probe fluorescence polarization; at 8.92 µM; active compounds read high.
For assay [24], the system named is HIV-1 integrase (multimerization). The experiment in a line: stimulation of HIV-1 integrase oligomerization – biochemical, TR-FRET, counter-screen for LEDGF/p75 integration inhibitor project (AID 1053131; in the data active = activation above about 8.9%). As to conditions: TR-FRET HIV-1 integrase multimerization, at 7.7 µM, active compounds read high.
Assay [25] can be described thus: compounds disturbing TR-FRET signal readout – biochemical, HIV-1 IN multimerization, artefact control for LEDGF/p75-dependent integration inhibitor project, confirmation (AID 1053135;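 active = inhibition above the mean over all tested compounds plus 3 SD, which no compound reached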;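 note: 0% = integrase with antibodies and DMSO and 100% = antibodies without integrase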). As to conditions: TR-FRET optical interference counterscreen, at 7.7 µM, active compounds read high.
For assay [26], the system named is HIV-1 integrase / human LEDGF/p75 complex. In words: blockers of LEDGF/p75-dependent integrase activity – biochemical, TR-FRET, confirmation (AID 1053136; in the data active = inhibition above about 14%). As to conditions: TR-FRET LEDGF/p75-dependent HIV-1 integration, at 3.7 µM, active compounds read high.

A number with no mark means an inactive call. Some of the results follow. Calls of active or inactive are those of the source.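 Rule for the calls, unless noted: active = inhibition above the hit cutoff set in the earlier primary screen (cut at about 27% in these data); inactive = the rest.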

Sequence of Nuclear receptor coactivator 3 (Homo sapiens) (Q9Y6Q9 whole entry, looked up, the tested form may be a part): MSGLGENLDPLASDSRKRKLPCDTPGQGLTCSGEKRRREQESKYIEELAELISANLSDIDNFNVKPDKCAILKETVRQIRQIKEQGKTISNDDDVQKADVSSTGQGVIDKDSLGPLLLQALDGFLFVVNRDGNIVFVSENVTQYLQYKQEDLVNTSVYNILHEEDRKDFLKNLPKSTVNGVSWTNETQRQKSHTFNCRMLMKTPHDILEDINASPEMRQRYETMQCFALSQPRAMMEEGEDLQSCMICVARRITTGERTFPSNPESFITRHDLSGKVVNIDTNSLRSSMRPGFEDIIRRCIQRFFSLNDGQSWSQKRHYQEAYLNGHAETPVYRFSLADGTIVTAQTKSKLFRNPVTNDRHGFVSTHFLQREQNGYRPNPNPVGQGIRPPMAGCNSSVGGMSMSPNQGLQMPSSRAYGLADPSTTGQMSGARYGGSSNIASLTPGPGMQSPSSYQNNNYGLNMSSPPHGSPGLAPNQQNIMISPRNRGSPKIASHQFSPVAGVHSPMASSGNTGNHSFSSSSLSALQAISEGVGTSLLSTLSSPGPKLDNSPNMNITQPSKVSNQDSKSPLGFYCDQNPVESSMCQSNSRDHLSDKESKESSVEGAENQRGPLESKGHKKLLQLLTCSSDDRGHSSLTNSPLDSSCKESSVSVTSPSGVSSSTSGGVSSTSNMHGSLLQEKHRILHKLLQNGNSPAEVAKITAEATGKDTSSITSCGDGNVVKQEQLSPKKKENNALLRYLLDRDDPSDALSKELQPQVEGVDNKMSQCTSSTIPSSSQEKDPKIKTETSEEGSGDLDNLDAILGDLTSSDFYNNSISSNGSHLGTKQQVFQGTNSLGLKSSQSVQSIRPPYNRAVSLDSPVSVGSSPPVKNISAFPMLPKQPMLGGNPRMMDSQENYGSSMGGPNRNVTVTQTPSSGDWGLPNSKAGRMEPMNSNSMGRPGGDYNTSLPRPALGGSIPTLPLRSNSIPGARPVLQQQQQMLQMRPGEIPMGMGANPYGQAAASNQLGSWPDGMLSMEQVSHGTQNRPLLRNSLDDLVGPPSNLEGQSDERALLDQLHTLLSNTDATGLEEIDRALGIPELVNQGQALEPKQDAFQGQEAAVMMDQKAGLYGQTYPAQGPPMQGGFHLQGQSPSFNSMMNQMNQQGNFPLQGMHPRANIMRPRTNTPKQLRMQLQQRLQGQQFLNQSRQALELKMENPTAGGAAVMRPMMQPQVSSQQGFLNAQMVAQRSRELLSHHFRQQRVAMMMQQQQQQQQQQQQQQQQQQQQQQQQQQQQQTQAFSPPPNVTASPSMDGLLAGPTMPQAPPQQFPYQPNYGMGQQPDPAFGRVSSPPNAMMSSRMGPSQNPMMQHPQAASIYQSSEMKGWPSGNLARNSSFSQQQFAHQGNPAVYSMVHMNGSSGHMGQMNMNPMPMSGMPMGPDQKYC
Sequence of COUP transcription factor 2 (Homo sapiens) (P24468 whole entry, looked up): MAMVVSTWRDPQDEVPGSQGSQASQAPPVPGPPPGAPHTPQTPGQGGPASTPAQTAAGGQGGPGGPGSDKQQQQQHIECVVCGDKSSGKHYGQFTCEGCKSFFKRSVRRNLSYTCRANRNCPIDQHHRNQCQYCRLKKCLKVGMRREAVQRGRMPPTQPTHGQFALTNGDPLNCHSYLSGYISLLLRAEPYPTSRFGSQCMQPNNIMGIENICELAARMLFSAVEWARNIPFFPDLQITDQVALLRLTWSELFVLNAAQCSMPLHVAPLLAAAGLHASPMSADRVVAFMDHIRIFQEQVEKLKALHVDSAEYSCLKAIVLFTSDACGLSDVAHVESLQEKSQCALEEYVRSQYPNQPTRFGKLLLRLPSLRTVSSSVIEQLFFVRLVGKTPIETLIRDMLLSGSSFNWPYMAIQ
Sequence of (Lyso)-N-acylphosphatidylethanolamine lipase (Mus musculus) (Q8VD66 whole entry, looked up): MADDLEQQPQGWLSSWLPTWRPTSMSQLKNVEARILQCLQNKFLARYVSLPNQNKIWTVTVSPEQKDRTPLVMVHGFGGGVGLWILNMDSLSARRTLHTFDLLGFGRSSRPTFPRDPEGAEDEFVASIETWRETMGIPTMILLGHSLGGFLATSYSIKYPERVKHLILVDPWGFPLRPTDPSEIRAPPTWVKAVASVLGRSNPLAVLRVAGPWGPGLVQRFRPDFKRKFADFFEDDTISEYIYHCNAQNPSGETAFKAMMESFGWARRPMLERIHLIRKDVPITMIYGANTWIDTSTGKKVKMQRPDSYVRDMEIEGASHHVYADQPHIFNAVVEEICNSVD

On to `O=P(Oc1ccccc1)(Oc1ccccc1)C(O)c1ccc(Cl)cc1` (configuration not stated), for which the inhibition in assay [1] is 59.3% (active).

Regarding `CN(C)CC1Oc2ccccc2OC1(O)c1ccccc1` (configuration not stated), the inhibition in assay [2] was 100% (active); in [3], 23.3%.

Take `CCCCn1c(C)c(C(=O)OCC)c2c(CN3CCCC3)c(O)ccc21`: in assay [1], the inhibition is 10.3%.

For the compound `COc1ccc(CN2CCN(c3ccccc3F)CC2)c(OC)c1`, the inhibition is -8.64% in [4] and 4.55% in assay [5].

`O=P(Oc1ccccc1)(Oc1ccccc1)C(O)c1ccccc1` (configuration not stated): the inhibition in [1] was 78.1% (active).

On to `O=C(CN1CC=C(c2ccccc2)CC1)Nc1c(Cl)cccc1Cl`, for which the inhibition in [1] is 28.2% (active).

Regarding `NP(=O)(OCCCc1ccccc1)Oc1ccccc1Cl` (configuration not stated), in assay [1], the inhibition is 86.4% (active).

Regarding `COc1ccc(N2C(=O)/C(=C/c3ccco3)C(=O)NC2=S)cc1`, the inhibition in assay [6] was 50.7% (active); in assay [7], 55.3% (active); in assay [8], 17.3%.

On to `CCCCCCCCCCCCn1ccc(=N)cc1`, for which the inhibition in assay [9] was 62.6% (active); in [10] it was 46.8% (active); in assay [11] it was 67.6% (active); in [12], 78.8% (active); in assay [13] it was 53.8% (active); in assay [14] it was 78.9% (active). The inhibition in [15] is 99.7% (active); in assay [16], 86.7% (active); in assay [17], 74.4% (active); in [18], 101% (active); in [19], 92.7% (active); in assay [20] it was 89.8% (active). In addition, the inhibition is 14.2% (active) in assay [21] and 76.4% (active) in [22].

Turning to `CN(C)C1(c2nnnn2CCOC(=O)Nc2ccc(Cl)cc2)CCCCC1`, the inhibition in [1] is 25%.

Turning to `COc1cccc(OC)c1C1=NCC(=O)Nc2c1oc1ccc(Br)cc21`, the inhibition in [1] is 52.8% (active).

In the case of `CCC(=O)c1cn(Cc2ccccc2C#N)c2ccccc12`, the inhibition in assay [1] is 19.9%.

As to `Cc1ccccc1NP(=O)(Oc1ccccc1F)Oc1ccccc1F`, the inhibition in assay [1] is 43.5% (active).

Regarding `Oc1c(Br)c(Br)c(Br)c(Br)c1Br`, the inhibition in assay [1] is 84.2% (active).

`CCOc1cccc(=NC2CCCCC2)c2c(C)[nH]c(C)c12`: the inhibition was 21.3% in assay [11]; 20.1% in assay [12]; 16.3% in [23]; -0.97% in assay [25]; -1.3% in assay [26]. The activation in assay [24] is 0.2%.

Usually inhibition stands for the relative decrease from the control value, in per cent.
